# In the supplement of paper PMC8728848:
# The full list was thinned out, with the strongest signals kept by preference.
# B1: CRT-1 (Homo sapiens), P27797 (protein)
# chain: MLLSVPLLLGLLGLAVAEPAVYFKEQFLDGDGWTSRWIESKHKSDFGKFVLSSGKFYGDEEKDKGLQTSQDARFYALSASFEPFSNKGQTLVVQFTVKHEQNIDCGGGYVKLFPNSLDQTDMHGDSEYNIMFGPDICGPGTKKVHVIFNYKGKNVLINKDIRCKDDEFTHLYTLIVRPDNTYEVKIDNSQVESGSLEDDWDFLPPKKIKDPDASKPEDWDERAKIDDPTDSKPEDWDKPEHIPDPDAKKPEDWDEEMDGEWEPPVIQNPEYKGEWKPRQIDNPDYKGTWIHPEIDNPEYSPDPSIYAYDNFGVLGLDLWQVKSGTIFDNFLITNDEAYAEEFGNETWGVTKAAEKQMKDKQDEEQRLKEEEEDKKRKEEEEAEDKEDDEDKDEDEEDEEDKEEDEEEDVPGQAKDEL
# What was measured:
# Experiment in all cases: glycan array binding signal (z-score within array); higher = stronger binding
# Details in all cases: glycan notation: IUPAC condensed, linker removed
# [1] = target: Gal3S(b1-3)GalNAc
# Summary of the method: (§1)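 The binding signal is a Z-score computed within each array and averaged over linkers. Arrays of the same protein sequence at different concentrations or buffers were also averaged together. Data originate from 3228 arrays in the Consortium for Functional Glycomics database, kept only where the protein sequence was available.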
# [2] = target: Gal3S(b1-4)GlcNAc6S
# Summary of the method: as §1
# [3] = target: Gal6S(b1-4)Glc
# Summary of the method: as §1
# [4] = target: Gal6S(b1-4)GlcNAc
# Summary of the method: as §1
# [5] = target: GalNAc(b1-3)Gal(a1-4)Gal(b1-4)GlcNAc(b1-3)Gal(b1-4)Glc
# Summary of the method: as §1
# [6] = target: GalNAc(b1-3)GlcNAc
# Summary of the method: as §1
# [7] = target: GalNAc(b1-6)GalNAc
# Summary of the method: as §1
# [8] = target: Glc(a1-6)Glc(a1-6)Glc(a1-6)Glc
# Summary of the method: as §1
# [9] = target: GlcNAc(a1-4)Gal(b1-4)GlcNAc(b1-3)Gal(b1-4)[Fuc(a1-3)]GlcNAc(b1-3)Gal(b1-4)[Fuc(a1-3)]GlcNAc
# Summary of the method: as §1
# [10] = target: GlcNAc(a1-6)Gal(b1-4)GlcNAc
# Summary of the method: as §1
# [11] = target: GlcNAc(b1-3)Gal(b1-4)GlcNAc(b1-2)[GlcNAc(b1-3)Gal(b1-4)GlcNAc(b1-6)]Man(a1-6)[GlcNAc(b1-3)Gal(b1-4)GlcNAc(b1-2)Man(a1-3)]Man(b1-4)GlcNAc(b1-4)GlcNAc
# Summary of the method: as §1
# [12] = target: GlcNAc(b1-3)Gal(b1-4)GlcNAc(b1-3)Gal(b1-4)GlcNAc(b1-2)Man(a1-3)[GlcNAc(b1-3)Gal(b1-4)GlcNAc(b1-3)Gal(b1-4)GlcNAc(b1-2)Man(a1-6)]Man(b1-4)GlcNAc(b1-4)[Fuc(a1-6)]GlcNAc
# Summary of the method: as §1
# [13] = target: GlcNAc(b1-3)Gal(b1-4)GlcNAc(b1-3)Gal(b1-4)GlcNAc(b1-3)Gal(b1-4)GlcNAc(b1-3)Gal(b1-4)GlcNAc(b1-2)Man(a1-3)[GlcNAc(b1-3)Gal(b1-4)GlcNAc(b1-3)Gal(b1-4)GlcNAc(b1-3)Gal(b1-4)GlcNAc(b1-3)Gal(b1-4)GlcNAc(b1-2)Man(a1-6)]Man(b1-4)GlcNAc(b1-4)GlcNAc
# Summary of the method: as §1
# [14] = target: GlcNAc(b1-3)Man
# Summary of the method: as §1
# [15] = target: Neu5Ac(a2-3)Gal(b1-3)GlcNAc(b1-2)[Neu5Ac(a2-3)Gal(b1-3)GlcNAc(b1-4)]Man(a1-6)[Neu5Ac(a2-3)Gal(b1-3)GlcNAc(b1-2)Man(a1-3)]Man(b1-4)GlcNAc(b1-4)GlcNAc
# Summary of the method: as §1
# [16] = target: Neu5Ac(a2-3)Gal(b1-4)GlcNAc(b1-6)[Neu5Ac(a2-3)Gal(b1-3)]GalNAc
# Summary of the method: as §1
# [17] = target: Neu5Ac(a2-3)Gal(b1-4)[Fuc(a1-3)]GlcNAc(b1-3)Gal(b1-4)GlcNAc
# Summary of the method: as §1
# [18] = target: Neu5Ac(a2-3)[GalNAc(b1-4)]Gal(b1-4)GlcNAc(b1-3)GalNAc
# Summary of the method: as §1
# [19] = target: Neu5Ac(a2-6)Gal(b1-4)GlcNAc(b1-2)Man(a1-3)[GlcNAc(b1-2)Man(b1-4)GlcNAc(b1-2)Man(a1-6)]Man(b1-4)GlcNAc(b1-4)GlcNAc
# Summary of the method: as §1
# [20] = target: Neu5Ac(a2-6)Gal(b1-4)GlcNAc(b1-2)Man(a1-3)[Man(a1-6)]Man(b1-4)GlcNAc(b1-4)GlcNAc
# Summary of the method: as §1
# [21] = target: Neu5Ac(a2-6)Gal(b1-4)GlcNAc(b1-2)Man(a1-3)[Neu5Ac(a2-6)Gal(b1-4)GlcNAc(b1-2)Man(a1-6)]Man(b1-4)GlcNAc(b1-4)GlcNAc
# Summary of the method: as §1
# [22] = target: Neu5Ac(a2-6)Gal(b1-4)GlcNAc(b1-3)Gal(b1-4)GlcNAc(b1-3)Gal(b1-4)GlcNAc(b1-2)Man(a1-3)[Neu5Ac(a2-6)Gal(b1-4)GlcNAc(b1-3)Gal(b1-4)GlcNAc(b1-3)Gal(b1-4)GlcNAc(b1-2)Man(a1-6)]GalNAc
# Summary of the method: as §1
# [23] = target: Neu5Ac(a2-6)Gal(b1-4)GlcNAc(b1-3)Gal(b1-4)GlcNAc(b1-3)GalNAc
# Summary of the method: as §1
# [24] = target: Neu5Ac(a2-6)GalNAc
# Summary of the method: as §1
# [25] = target: Neu5Ac(a2-8)Neu5Gc(a2-3)Gal(b1-4)GlcNAc
# Summary of the method: as §1
# [26] = target: Neu5Gc(a2-3)Gal(b1-3)GlcNAc
# Summary of the method: as §1
# [27] = target: Neu5Gc(a2-8)Neu5Gc(a2-3)Gal(b1-4)GlcNAc
# Summary of the method: as §1
binder,measurement,setting,value
B1,glycan array binding signal (z-score),[1],-0.188
same,glycan array binding signal (z-score),[2],-0.498
same,glycan array binding signal (z-score),[3],-0.297
same,glycan array binding signal (z-score),[4],-0.673
same,glycan array binding signal (z-score),[5],0.488
same,glycan array binding signal (z-score),[6],0.853
same,glycan array binding signal (z-score),[7],0.544
same,glycan array binding signal (z-score),[8],0.137
same,glycan array binding signal (z-score),[9],1.95
same,glycan array binding signal (z-score),[10],-0.513
same,glycan array binding signal (z-score),[11],2.14
same,glycan array binding signal (z-score),[12],1.91
same,glycan array binding signal (z-score),[13],0.27
same,glycan array binding signal (z-score),[14],0.915
same,glycan array binding signal (z-score),[15],-0.396
same,glycan array binding signal (z-score),[16],-0.461
same,glycan array binding signal (z-score),[17],0.745
same,glycan array binding signal (z-score),[18],-0.233
same,glycan array binding signal (z-score),[19],12.5
same,glycan array binding signal (z-score),[20],0.357
same,glycan array binding signal (z-score),[21],2.53
same,glycan array binding signal (z-score),[22],1.9
same,glycan array binding signal (z-score),[23],-1.62
same,glycan array binding signal (z-score),[24],0.869
same,glycan array binding signal (z-score),[25],-0.349
same,glycan array binding signal (z-score),[26],-0.645
same,glycan array binding signal (z-score),[27],-0.33
